According to PubChem BioAssay AID1159580 (chemical genetic matrix, 2015):
The campaign covered roughly 5,500 compounds. About 2,000 (36%) were called active. Not shown: some 18% with an inconclusive outcome. Cut-off read from the data, not from the text of the source: active = normalized growth mostly below about 0.91 (no sharp cut-off); inconclusive = no clear call, values can overlap the other calls; inactive = mostly above about 0.92. Some of the results follow.

Assay: chemical genetic growth profiling, strain panel (AID 1159580);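 note: tested at 20 µM; growth read once vehicle control cultures reached saturation at 30 °C; 1 = growth at the plate median or of vehicle wells; lower values mean less growth of the strain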
Conditions: growth OD

Measured: normalized growth

COc1ccc2c(c1)O[C@H]1c3ccc(OC)cc3OC[C@@H]21
active: S. cerevisiae deletion strains, locus YKL009W, strain mrt4, hits give low values 0.837 | S. cerevisiae deletion strains, locus YLR418C, strain cdc73, hits give low values 0.691 | S. cerevisiae deletion strains, locus YML032C, strain rad52, hits give low values 0.873 | S. cerevisiae deletion strains, locus YNL298W, strain CLA4, hits give low values 0.908 | S. cerevisiae deletion strains, locus YNL307C, strain MCK1, hits give low values 0.475 | S. cerevisiae deletion strains, locus YOL147C, strain pex11, hits give low values 0.886 | S. cerevisiae deletion strains, locus YOR184W, strain ser1, hits give low values 0.685 | S. cerevisiae deletion strains, locus YPR163C, strain tif3, hits give low values 0.677 | S. cerevisiae deletion strains, locus YPR167C, strain met16, hits give low values 0.907 | S. cerevisiae deletion strains, strain wtn01, hits give low values 0.886
inactive: S. cerevisiae deletion strains, locus YJR075W, strain HOC1, hits give low values 0.969 | S. cerevisiae deletion strains, locus YKL068W, hits give low values 0.99 | S. cerevisiae deletion strains, locus YKL085W, strain MDH1 (second series), hits give low values 0.98 | S. cerevisiae deletion strains, locus YKL085W, strain MDH1, hits give low values 0.98 | S. cerevisiae deletion strains, locus YKL160W, strain elf1, hits give low values 1.03 | S. cerevisiae deletion strains, locus YKL190W, strain CNB1, hits give low values 1.01 | S. cerevisiae deletion strains, locus YKR001C, strain vps1, hits give low values 0.936 | S. cerevisiae deletion strains, locus YKR026C, strain gcn3, hits give low values 1.02 | S. cerevisiae deletion strains, locus YKR091W, strain srl3, hits give low values 1.03 | S. cerevisiae deletion strains, locus YLL001W, strain dnm1, hits give low values 1.02 | S. cerevisiae deletion strains, locus YLL026W, hits give low values 1.03 | S. cerevisiae deletion strains, locus YLL041C, strain sdh2, hits give low values 1.03 | S. cerevisiae deletion strains, locus YLR027C, strain aat2, hits give low values 1.01 | S. cerevisiae deletion strains, locus YLR039C, strain RIC1, hits give low values 0.767 | S. cerevisiae deletion strains, locus YLR058C, strain SHM2, hits give low values 0.957 | S. cerevisiae deletion strains, locus YLR102C, strain apc9, hits give low values 0.949 | S. cerevisiae deletion strains, locus YLR113W, strain HOG1, hits give low values 1.02 | S. cerevisiae deletion strains, locus YLR221C, strain rsa3, hits give low values 1.02 | S. cerevisiae deletion strains, locus YLR258W, strain gsy2, hits give low values 1.03 | S. cerevisiae deletion strains, locus YLR262C, strain YPT6 (second series), hits give low values 1 | S. cerevisiae deletion strains, locus YLR262C, strain YPT6, hits give low values 0.744 | S. cerevisiae deletion strains, locus YLR268W, strain sec22, hits give low values 0.9 | S. cerevisiae deletion strains, locus YLR320W, strain mms22, hits give low values 1.02 | S. cerevisiae deletion strains, locus YLR330W, strain CHS5, hits give low values 0.975 | S. cerevisiae deletion strains, locus YLR342W, strain FKS1, hits give low values 1.02 | S. cerevisiae deletion strains, locus YLR357W, strain rsc2, hits give low values 0.99 | S. cerevisiae deletion strains, locus YLR370C, strain arc18, hits give low values 1.03 | S. cerevisiae deletion strains, locus YLR371W, strain rom2, hits give low values 0.972 | S. cerevisiae deletion strains, locus YLR384C, strain iki3, hits give low values 1.03 | S. cerevisiae deletion strains, locus YML016C, strain PPZ1, hits give low values 0.985 | S. cerevisiae deletion strains, locus YML120C, strain ndi1, hits give low values 1.02 | S. cerevisiae deletion strains, locus YML124C, strain tub3, hits give low values 0.95 | S. cerevisiae deletion strains, locus YMR058W, strain fet3, hits give low values 1.02 | S. cerevisiae deletion strains, locus YMR078C, strain ctf18, hits give low values 0.915 | S. cerevisiae deletion strains, locus YMR125W, strain sto1, hits give low values 1.02 | S. cerevisiae deletion strains, locus YMR129W, hits give low values 1.03 | S. cerevisiae deletion strains, locus YMR205C, strain PFK2, hits give low values 1.04 | S. cerevisiae deletion strains, locus YMR223W, strain ubp8, hits give low values 0.92 | S. cerevisiae deletion strains, locus YMR231W, strain pep5, hits give low values 1.03 | S. cerevisiae deletion strains, locus YMR307W, strain GAS1, hits give low values 0.927 | S. cerevisiae deletion strains, locus YNL067W, strain RPL9B, hits give low values 0.989 | S. cerevisiae deletion strains, locus YNL071W, strain lat1, hits give low values 1.01 | S. cerevisiae deletion strains, locus YNL153C, strain GIM3, hits give low values 0.953 | S. cerevisiae deletion strains, locus YNL183C, strain NPR1, hits give low values 0.946 | S. cerevisiae deletion strains, locus YNL209W, strain ssb2, hits give low values 1.01 | S. cerevisiae deletion strains, locus YNL233W, strain BNI4, hits give low values 0.953 | S. cerevisiae deletion strains, locus YNL248C, strain rpa49, hits give low values 1.02 | S. cerevisiae deletion strains, locus YNL250W, strain rad50, hits give low values 0.993 | S. cerevisiae deletion strains, locus YNL271C, strain bni1, hits give low values 0.944 | S. cerevisiae deletion strains, locus YNL322C, strain KRE1 (second series), hits give low values 1.04 | S. cerevisiae deletion strains, locus YNR049C, strain mso1, hits give low values 1.02 | S. cerevisiae deletion strains, locus YNR052C, strain pop2, hits give low values 0.963 | S. cerevisiae deletion strains, locus YOL012C, strain htz1 1.39 | S. cerevisiae deletion strains, locus YOR001W, strain rrp6, hits give low values 1.02 | S. cerevisiae deletion strains, locus YOR061W, strain CKA2, hits give low values 0.997 | S. cerevisiae deletion strains, locus YOR069W, strain VPS5, hits give low values 0.982 | S. cerevisiae deletion strains, locus YOR070C, strain gyp1, hits give low values 1.01 | S. cerevisiae deletion strains, locus YOR080W, strain dia2, hits give low values 1.02 | S. cerevisiae deletion strains, locus YOR083W, strain WHI5, hits give low values 1.03 | S. cerevisiae deletion strains, locus YOR106W, strain vam3, hits give low values 1.03 | S. cerevisiae deletion strains, locus YOR136W, strain idh2, hits give low values 0.953 | S. cerevisiae deletion strains, locus YOR144C, strain elg1, hits give low values 0.951 | S. cerevisiae deletion strains, locus YOR231W, strain MKK1, hits give low values 0.979 | S. cerevisiae deletion strains, locus YOR265W, strain rbl2, hits give low values 1.03 | S. cerevisiae deletion strains, locus YOR270C, strain vph1, hits give low values 1.01 | S. cerevisiae deletion strains, locus YOR290C, strain snf2, hits give low values 1.04 | S. cerevisiae deletion strains, locus YOR316C, strain cot1, hits give low values 0.962 | S. cerevisiae deletion strains, locus YPL051W, strain arl3, hits give low values 1.03 | S. cerevisiae deletion strains, locus YPL078C, strain atp4, hits give low values 1.04 | S. cerevisiae deletion strains, locus YPL106C, strain sse1, hits give low values 1.03 | S. cerevisiae deletion strains, locus YPL240C, strain hsp82, hits give low values 1.02 | S. cerevisiae deletion strains, locus YPL241C, strain CIN2, hits give low values 0.982 | S. cerevisiae deletion strains, locus YPL256C, strain CLN2, hits give low values 0.939 | S. cerevisiae deletion strains, locus YPR119W, strain clb2, hits give low values 0.939 | S. cerevisiae deletion strains, locus YPR141C, strain kar3, hits give low values 0.975 | S. cerevisiae strains, strain wild type, hits give low values 1.01
